High-throughput results as filed in PubChem BioAssay.
TWEAK-Fn14 inh: inhibitors of TWEAK-Fn14 signaling, primary screen, luciferase reporter cells, uHTS; AID 1159606, 2016; actives 2% (n = 360,000); TWEAK-stimulated Fn14 reporter cells, luciferase luminescence, 8 h; inhibition, % at 10 µM; in the data active = inhibition above about 50%
TROY NFkB inh: inhibitors of TROY-driven NF-kB signaling, primary screen, Q293 LMP1-TROYcd cells, NF-kB luciferase, uHTS; Q293 LMP1-TROYcd NF-kB luciferase reporter, 4 h; inhibition, % at 10 µM; actives 0.98% (n = 360,000); AID 1347056, 2019;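 active = compounds whose plate-normalised and pattern-corrected inhibition of the luciferase reporter signal at the single screening dose is 50% or more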
EBV LMP1 NFkB: EBV LMP1-driven NF-kappaB luciferase reporter inhibitors, primary screen, cell-based, luminescence, single point | LMP1-induced NF-kappaB luciferase reporter cells | inhibition, % at 12.5 µM | actives 0.69% (n = 350,000); in the data active = inhibition above about 41%; inconclusive = no clear call, values can overlap the other calls
TRPM1 prom inh: inhibitors of MITF-dependent TRPM1 promoter reporter, primary screen, cell-based, SK-MEL-5, single point, luciferase | actives 0.83% (n = 330,000) | inhibition, % at 12.5 µM | SK-MEL-5 TRPM1 promoter luciferase, 24 h;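 active = mean inhibition across replicates of 60% or more, whatever share of single replicates reaches that level; inconclusive = some that reach 60%, reason not given; inactive = mean inhibition across replicates below 60%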
HIF-2a inh: HIF-2a reporter inhibitors, primary screen, luminescence, 786-0 RCC cells | 786-0 RCC cells HIF-2a reporter, luciferase luminescence, overnight | inhibition, % at 18.8 µM | actives 0.72% (n = 360,000) | AID 624352, 2012;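 active = inhibition of the luminescence signal of 40% or more relative to plate controls, in a single-dose primary screen at 18.75 µM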
Peg3 promoter: Peg3 promoter-driven luciferase inhibitors, primary screen, cell-based, HeLa, luciferase luminescence; inhibition, % at 20 µM; HeLa PEG-Prom luciferase reporter, overnight; actives 1.7% (n = 360,000);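 active = inhibition of at least 50% at 20 µM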
Of the large screens only hits and unclear results are named; the others gave an inactive call. Rows were chosen to be rich in hits. Some 4% of all compounds tested hit in one or more screens of this group.

COc1ccc(C(C)=O)cc1CN1C(=O)C(C)ON=C1c1cccc(C(F)(F)F)c1 (stereo not given)	none (no result: EBV LMP1 NFkB, TRPM1 prom inh)
Cn1cnc([N+](=O)[O-])c1S(=O)(=O)c1ccc(Cl)cc1	Peg3 promoter 104
CC1(C)SC(=S)N(NC(=O)Nc2cccc3ccccc23)C1N(O)C(=O)Nc1ccccc1 (stereo not given)	TROY NFkB inh 55
CC(C)C1C(=O)N(Cc2cn(CCC3OCCO3)nn2)CCS(=O)(=O)N1Cc1ccc(-c2ccc(Cl)c(Cl)c2)cc1 (stereo not given)	Peg3 promoter 59.9 (no result: TRPM1 prom inh)
CCOC(=O)C1CCCN(C(=O)COC(=O)c2ccc(C#N)cc2)C1 (stereo not given)	none
CCCc1nnc(SCC(=O)Nc2ccc(OCC)cc2)n1N	TWEAK-Fn14 inh 99.8
O=S(=O)(O)c1cc(O)c2ccc(Nc3ccccc3)cc2c1	none
COc1cc(C(=O)NCCC(c2ccccc2)c2ccccc2)cc(OC)c1OC	none
Cc1ccc(NC(=S)Nc2cccc3ccccc23)cc1	TROY NFkB inh 66.0
CCOC(=O)c1ccc(Nc2cc(C)nc(N3CCOCC3)n2)cc1	Peg3 promoter 55
CC(C)N(CC(=O)Nc1ccc(Cl)cc1C(F)(F)F)C(=O)CCl	TWEAK-Fn14 inh 63.5, Peg3 promoter 64.9
CN(C)C(=O)c1c(NC(=O)c2ccco2)sc2c1CCCCC2	TROY NFkB inh 65.0
O=C(CC(=O)c1ccccc1)Nc1ccccc1C(F)(F)F	none
CC(C)c1ccc(/C=C2\SC(=S)N(CCC(=O)NCCCn3ccnc3)C2=O)cc1	none
COC(=O)c1ccc(N=c2sc(C(=O)OC)cc(=O)n2C)cc1	none
COC(=O)c1cc(=O)n(Cc2ccc3c(c2)OCO3)c(=Nc2ccc(F)cc2)s1	Peg3 promoter 51
CC1(C(=O)NS(=O)(=O)Cc2ccccc2)CCN1C(=O)Cc1cc(F)ccc1F (stereo not given)	none (no result: EBV LMP1 NFkB, TRPM1 prom inh)
CCCNC(=O)c1cc(-c2ccc3c(c2)OCO3)on1	TWEAK-Fn14 inh 50.6
CCCCC1=C(C(=O)OCC)C(C(=O)OCC)Oc2ccccc21 (stereo not given)	none
COc1ccc(/C=N/NC(=O)c2nc(-c3ccccc3)cc(-c3ccccc3)n2)cc1O	TWEAK-Fn14 inh 53.9
CCC(C(=O)NC(C)CCc1ccccc1)n1nc(C)n2c(cc3occc32)c1=O (stereo not given)	TWEAK-Fn14 inh 99.7
Cc1cc(C)n(CCC(=O)N2CCN(S(=O)(=O)c3ccccc3)CC2)n1	none
Cc1cccc(NC(=O)COc2ccccc2C(=O)NC(C)c2ccccc2)c1 (stereo not given)	none
CN(C)S(=O)(=O)c1cccc(NC(=S)Nc2cccc3cnccc23)c1	TWEAK-Fn14 inh 72.8
O=C(c1cc2sccc2n1Cc1ccc(F)cc1)N1CCN(c2nc3ccccc3s2)CC1	TWEAK-Fn14 inh 65
CCOc1ccc(NC(=S)Nc2cccc3ccccc23)cc1	TWEAK-Fn14 inh 67.5
O=C(COC(=O)C1CC(=O)N(c2ccc3c(c2)OCCO3)C1)Nc1ccc2c(c1)CCC2 (stereo not given)	TWEAK-Fn14 inh 64.9
O=c1cc(/C=C/c2ccccc2)oc2c1ccc1ccccc12	TWEAK-Fn14 inh 64.0
Cc1cccc(Cn2nc(-n3cccc3)c3c(C)cc(C)nc32)c1	EBV LMP1 NFkB 47.0
COc1ccc(CN2C(=O)C(CC(=O)NC3CC3)CC(C(=O)N(C)C)=C2C)cc1 (stereo not given)	none (no result: TRPM1 prom inh)
CCN(CC)CCNC(=O)c1ccc(NC(=O)Cc2ccc(OC)c(S(=O)(=O)N3CCOCC3)c2)cc1	none
O=C(Cc1ccccc1)NNc1c2ccccc2nc2ccccc12	none
Cc1ccc(S(C)(=O)=O)cc1C(=O)OCC(=O)N(Cc1ccccc1)Cc1ccccc1	none
CC(C)(C)C(=O)Cn1ncc(N2CCOCC2)c(Br)c1=O	none
CCC[n+]1c(C)sc2c3c(ccc21)CCCC3	TRPM1 prom inh 67
CCCCCCc1cc2cc(C(=O)Nc3cccc(OC)c3)c(=O)oc2cc1O	TWEAK-Fn14 inh 59
CCON1C(=O)C2(CCCCC2)C(=O)C12C=CCCC2 (stereo not given)	EBV LMP1 NFkB 85.5
COc1ccc(/C=C2\SC(=S)N(CCCC(=O)N3CCN(C)CC3)C2=O)cc1	HIF-2a inh 45
COc1ccccc1-c1cc(C(=O)N2CCCC2)no1	none
Cc1nnc(SCC(=O)Nc2ccccc2NC(=O)CSc2nnc(C)s2)s1	none
CC(C(=O)Nc1ccc(C(F)(F)F)cc1)N(C)CC(=O)N1CCN(Cc2ccccc2)CC1 (stereo not given)	none
Cc1ccc(S(=O)(=O)N2[C@H](CC(=O)c3cccs3)OC[C@@H]2C(C)C)cc1	none (no result: TWEAK-Fn14 inh, TROY NFkB inh, EBV LMP1 NFkB, TRPM1 prom inh, Peg3 promoter)
CCCn1ncc(CN2CCC(C(=O)Nc3cccc(-c4cccc(F)c4)c3)CC2)c1C	Peg3 promoter 60
CCOC(=O)c1c(C)[nH]c(C(=O)OCC(=O)N(CC(C)C)C2CCS(=O)(=O)C2)c1C (stereo not given)	none
CC(C)CCn1c(N)c(S(=O)(=O)c2cccs2)c2nc3ccccc3nc21	TWEAK-Fn14 inh 90, TROY NFkB inh 86
COc1cccc(-c2cc(NC=O)c3ncc(-c4cccc(C(=O)NCCN(C)C)c4)n3c2)c1	none (no result: EBV LMP1 NFkB, TRPM1 prom inh)
COc1cc(/C=N/NC(=O)c2cccc([N+](=O)[O-])c2)ccc1OCc1ccccc1	none
COc1c(C(=O)Nc2ccc(Cc3ccncc3)cc2)ccc2ccccc12	TROY NFkB inh 57
Cc1ccc(NCC(=O)N/N=C\c2ccc[nH]2)cc1	TWEAK-Fn14 inh 89.0, TROY NFkB inh 68.6 (no result: EBV LMP1 NFkB, TRPM1 prom inh)
OCCN(CCO)c1ccc2ccccc2c1	none
Cc1ccc2nc(-c3ccc(NC(=O)CSc4nc(N)cc(=O)[nH]4)cc3)sc2c1	none
O=C(Nc1ccc(F)cc1)c1ccccc1Oc1ccc(C(F)(F)F)cc1[N+](=O)[O-]	none
Cc1cc(C)c2c(N)c(C(=O)Nc3nccs3)sc2n1	TWEAK-Fn14 inh 65.9
O=C(N/N=C/c1ccc([N+](=O)[O-])o1)c1ccncc1	none (no result: EBV LMP1 NFkB, TRPM1 prom inh)
Nc1ccn([C@@H]2O[C@H](CO)[C@@H](O)[C@@H]2O)c(=O)n1	EBV LMP1 NFkB 53.1
CCC(=O)NC(=S)Nc1cccc(NC(=O)c2ccc(Cl)cc2Cl)c1	none
O=C(NC(c1ccc(-c2ccccc2)cc1)c1cnccn1)C1CCN(CCOc2ccc(F)cc2)CC1 (stereo not given)	Peg3 promoter 50 (no result: EBV LMP1 NFkB, TRPM1 prom inh)
Cc1cc(Br)cn2c(Cc3ccccc3)c(C3CCCCC3)nc12	none (no result: EBV LMP1 NFkB, TRPM1 prom inh, Peg3 promoter)
CC(C)n1cc(/C=C/c2cc[n+](C)cc2)c2ccccc21	TRPM1 prom inh 63
CC(C)N1CCN(c2ccc(OCC3COC(Cn4cncn4)(c4ccc(Cl)cc4Cl)O3)cc2)CC1 (stereo not given)	none
